Assay outcomes: PubChem, National Center for Advancing Translational Sciences (NCATS)
PKM2 activator: increases activity of human pyruvate kinase M2. Potency, µM (highest dose often 57.5 µM), for the others: top-dose activation, hits mostly activators. purified PKM2, Kinase-Glo ATP luminescence, activation; response scale: 0% is enzyme alone, no compound. 0.34% of 260,000 active. AID 1631. P14618; also: potency is read from the fitted curve at half-maximal effect; nearly all actives have a fitted effect of over 55% in size
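Purified hPK-M2 (>95%) run at intermediate activity with 0.1 mM ADP and 0.5 mM PEP in 50 mM imidazole pH 7.2, KCl, MgCl2; 1 h room temperature. ATP formed read by Kinase-Glo luminescence; normalized to uninhibited and no-enzyme controls.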
Six1-Eya2 inh: Six1/Eya2 interaction inhibition; activity change, % (no concentration beside the values); Q15475+O00167; AlphaScreen GST-Six1/His-Eya2 binding, biochemical; active compounds read low; 0.56% of 360,000 active; in the data active = activity change below about -65%; inconclusive = mostly about -30% to -63%
Target sequence (O00167 whole entry, looked up): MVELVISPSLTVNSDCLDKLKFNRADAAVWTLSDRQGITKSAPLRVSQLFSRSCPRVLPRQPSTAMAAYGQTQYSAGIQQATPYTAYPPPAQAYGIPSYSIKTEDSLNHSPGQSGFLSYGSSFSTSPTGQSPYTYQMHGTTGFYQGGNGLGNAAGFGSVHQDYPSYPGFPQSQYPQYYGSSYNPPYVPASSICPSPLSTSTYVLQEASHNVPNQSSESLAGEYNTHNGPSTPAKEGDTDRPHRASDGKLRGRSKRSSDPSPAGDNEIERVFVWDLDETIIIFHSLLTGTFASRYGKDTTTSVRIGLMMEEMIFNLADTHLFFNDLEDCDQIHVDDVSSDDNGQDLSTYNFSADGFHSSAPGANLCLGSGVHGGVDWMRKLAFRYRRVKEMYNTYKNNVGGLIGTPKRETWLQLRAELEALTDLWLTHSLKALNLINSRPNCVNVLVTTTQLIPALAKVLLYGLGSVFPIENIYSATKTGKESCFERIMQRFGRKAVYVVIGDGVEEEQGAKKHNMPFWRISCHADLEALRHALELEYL
Target sequence (Q15475 whole entry, looked up): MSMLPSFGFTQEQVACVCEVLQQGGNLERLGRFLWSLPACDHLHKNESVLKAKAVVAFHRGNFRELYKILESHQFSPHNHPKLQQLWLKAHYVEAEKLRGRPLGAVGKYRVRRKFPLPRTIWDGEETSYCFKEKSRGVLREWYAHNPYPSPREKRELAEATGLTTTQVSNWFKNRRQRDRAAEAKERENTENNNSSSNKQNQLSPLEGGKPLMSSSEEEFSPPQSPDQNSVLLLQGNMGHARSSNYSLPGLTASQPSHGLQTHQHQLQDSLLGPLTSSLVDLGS
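AlphaScreen with GST-Six1 and His-Eya2 (5X mix: 250 nM and 500 nM), glutathione donor and nickel acceptor beads; buffer 50 mM Tris pH 8.0, 300 mM NaCl, 1 mM TCEP; 1 h at 37 C in the dark.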
VP16 counter: inhibits Gal4-VP16 luciferase reporter, ROR gamma counter-screen; AID 2546; 3.5% of 310,000 active; Potency, µM (series often up to 53.6 µM), without a hit: top-dose activity, negative = inhibition, hits mostly inhibitors; Drosophila S2 Gal4-VP16 UAS-luciferase, luminescence, 20 h;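 also: Gal4-VP16 expression switched on by copper sulfate through the metallothionein promoter; potency is read from the fitted curve at half-maximal effect; nearly all actives have a fitted effect of over 50% in size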
RORgamma inh: ROR gamma (mouse) transcription inhibition. P51450. Drosophila S2 Gal4-RORgamma UAS-luciferase reporter, 20 h. Potency, µM (doses to about 53.6 µM), inactives show top-dose activity change, negative = inhibition, hits mostly inhibitors. 5.4% of 310,000 active. AID 2551; also: potency is read from the fitted curve at half-maximal effect; nearly all actives have a fitted effect of over 60% in size
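A Gal4/UAS one-hybrid system in insect cells: metallothionein-promoter Gal4–ROR gamma fusion plus Photinus luciferase reporter. Copper sulfate 700 uM final, 20 hr ambient incubation, luminescent detection after 10 min with reagent.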
CtBP-E1A blk: CtBP/E1A binding inhibition; 0.49% of 340,000 active; AID 651724; AlphaScreen GST-E1A/His-CtBP binding, 1536-well; active compounds read low; activity change, % (test concentration not listed); in the data active = activity change below about -65%; inconclusive = mostly about -30% to -63%
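Homogeneous bead-based format: GST-tagged E1A captured on glutathione donor beads, His-tagged CtBP on nickel acceptor beads; compounds precede bead addition by 2 h at 37 °C.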
* marks the source's active call; other numbers are inactive results; ? = inconclusive; . = not tested or not shown; ! = not confirmed by another sample; [ ] = remark or other dose. Shown are actives, neighbours in structure and some others; about 5.6% of the full set was active somewhere. Unless noted, calls follow the shape of the dose curve; as a rule, active = well fitted curve in the direction sought with a large enough effect; inconclusive = small, poorly fitted or top-dose-only effect, or another doubt; inactive = no such curve, though single readings can be large; an effect the other way counts as inactive or inconclusive. % is scaled to controls: 0 for no effect and ±100 for the full control effect.

SMILES	PKM2 activator	Six1-Eya2 inh	VP16 counter	RORgamma inh	CtBP-E1A blk
C=CCNC(=S)N/N=C/c1ccc(-c2ccc(Br)cc2)o1	1%	1	0.4µM*	0.35µM*	-8
Cc1onc(-c2ccccc2)c1C(=O)Nc1nnc(N2CCCCCC2)s1	-16%	-9	0.35µM*	?	3
NCC1OC(OC2C(N)CC(N)[C@@H](O)[C@@H]2OC2O[C@H](CO)[C@@H](O[C@@H]3OC(CN)C(O)C(O)C3N)C2O)C(N)C(O)C1O (stereo partly drawn)	.	.	-3%	-14%	.
Nc1ccc(Nc2ccccc2)c(Cl)c1	10%	?	5%	13%	-27
O=C(N/N=C/C=C/c1ccc2c(c1)OCO2)C(O)c1ccccc1 (stereo not drawn)	5%	-25	?	?	-15
S=c1[nH]c2ccccc2n1CCOc1ccccc1	-13%	-5	2.8µM*	-15%[1.91 µM]	-1
O=C(NNC(=O)c1cccs1)c1ccccc1	-1%	4	5%	1%	.
Cn1cc(/C=N/NC(=O)c2ccc(C#N)cc2F)c2ccccc21	-1%	-3	?	5µM*	4
COc1ccc(CCNC(=S)NC(=O)c2cccc(Cl)c2)cc1OC	-5%	1	?	11µM*	-22
CCOc1ccc(-c2cnc3ccccc3n2)cc1	-17%	7	8.9µM*	3.5µM*	.
CCn1cc(C(=O)NCc2ccc(C)o2)c2cc(OC)c(OC)cc2c1=O	14µM*	-7	1%	0%	-2
O=c1c2ccccc2n(Cc2ccccc2F)c(=O)n1Cc1ccccc1F	-4%	9	-8%	21%	5
Cc1ccn(S(=O)(=O)c2ccc3oc(=O)ccc3c2)n1	10µM*	-4	0%	-19%	4
Oc1ccc(Br)cc1/C=N/Nc1ncc(-c2ccccc2)cn1	1%	0	-14%	11µM*	5
Cn1ccc(C(=O)Nc2sc3c(c2C(N)=O)CCCCC3)n1	-18%	-23	?	?	-1
Fc1ccc(/C=N/NC(=S)NCCc2ccccc2)cc1F	8%	1	8.9µM*	7.1µM*	-2
COCCCNC(=S)N(Cc1ccccc1)Cc1nc2ccccc2c(=O)[nH]1	6%	2	?	16µM*	8
Cc1cc(C(=S)N2CCOCC2)c(C)n1-c1ccc(Cl)cc1	-17%	-16	-2%	11%	-9
Cc1cc(C)c(C(=O)CC(=O)c2ccccc2Cl)c(O)c1	.	3	4.5µM*	2.2µM*	5
Cc1ccc(N2C(=O)CS/C2=N\C(=S)Nc2ccccc2)cc1	-14%	7	-28%	?	3
CC(C)c1cccc(C(C)C)c1NC(=O)CN1C(=O)NC2(CCCCCCC2)C1=O	.	-1	.	.	4
COCc1nnc(NC(=O)c2ccc(S(=O)(=O)N3CCCc4ccccc43)cc2)o1	-2%	-2	3.5µM*	0.63µM*	-8
Cc1cc(C(=O)N/N=C/c2ccc([N+](=O)[O-])s2)c2ccccc2n1	.	-10	3.5µM*	5.6µM*	-21
Cc1ccc(C(=O)OC(C)C(=O)c2cc(C)c(C)cc2C)o1 (stereo not drawn)	-2%	12	25%	11%	27
O=C(O)c1ccc(N/N=C/c2cc(Br)cs2)cc1	.	-17	1µM*	6.3µM*	-16
SMILES	PKM2 activator	Six1-Eya2 inh	VP16 counter	RORgamma inh	CtBP-E1A blk
C=C1c2cccc(O)c2C(O)=C2C(=O)[C@@]3(O)C(O)=C(C(N)=O)C(=O)[C@@H](N(C)C)[C@@H]3[C@@H](O)[C@H]12	.	.	-6%[17 µM]	20%[2.98 µM]	.
CCN(CC)S(=O)(=O)c1ccc(Oc2ccccc2)c(N)c1	2%	-4	0%	52%	0
CC1CCN(C(=O)/C(=C\c2ccco2)NC(=O)c2ccccc2)CC1	1%	-1	-2%	36%	-15
CN(C)c1ccc(NC(=O)c2ccc(COc3cccc(Cl)c3)o2)cc1	-12%	-72*	-3%	31%	?
O=c1cc(CSc2nnnn2-c2ccccc2)nc2scc(-c3ccccc3)n12	25µM*	-6	-4%	32%	-6
Cc1cc2nc(-c3cccnc3SCC(=O)NCc3ccco3)[nH]c2cc1C	-43%	-14	13µM*	11µM*	-10
CC(NC(=S)Nc1ccc(OC(F)F)c(Cl)c1)C(C)(C)C (stereo not drawn)	3%	-1	13µM*	2.8µM*	7
COc1cccc(/C=C2\CCc3ccccc3C2=O)c1	-52%	-1	11µM*	11µM*	.
COc1ccc(-c2n[nH]c(=S)nc2-c2ccc(OC)cc2)cc1	.	-3	?	7.1µM*	-2
COc1cc2cc(-c3ccc(OC)c(OC)c3C)nc(N)c2cc1OC	.	-23	.	.	-13
O=C(CSc1nc2ccccc2n1CCc1ccccc1)c1ccc(O)c(O)c1	28%	?	?	7.9µM*	-7
CC(=O)Cn1nnc2sc(-c3ccccc3)cc2c1=O	-1%	-8	-3%	-14%	3
COc1cc(OC)cc(C2=Cc3ccc(OC)cc3C(CC(C)=O)N2c2ccc(C#CCCO)cc2)c1 (stereo not drawn)	.	-11	.	.	1
COc1cc(OC)cc(C(=O)Nc2nc(-c3ccccc3)c(-c3ccccc3)o2)c1	0%	4	2.8µM*	1.4µM*	12
O=C(N/N=C/c1ccc2c(c1)OCO2)c1cc(-c2ccncc2)nc2ccccc12	10%	?	-11%	-27%	-12
O=C(O)c1ccc(S(=O)(=O)N[C@H](Cc2ccc(O)cc2)C(=O)O)cc1	.	.	1%	-1%	.
O=C(Cn1ncc(Cl)c(Cl)c1=O)N1CCN(S(=O)(=O)c2ccc3ccccc3c2)CC1	18%	-22	?	13µM*	-1
C=CCn1nnnc1SCC(=O)Nc1cccc(C(F)(F)F)c1	-3%	0	-8%	0%	9
O=C1NCCCC2c3cc(O)c4ccccc4c3OC12N1CCCCC1 (stereo not drawn)	?	.	?	10µM*	.
O=C(NC(=S)N1CCN(c2ccc([N+](=O)[O-])cc2)CC1)c1ccccc1F	-1%	5	1µM*	0.56µM*	4
O=C(Nc1cc(S(=O)(=O)N2CCOCC2)ccc1N1CCCCC1)c1ccccc1Br	.	-11	.	.	-2
O=C1CC(c2ccc(F)cc2)Sc2ccccc2N1 (stereo not drawn)	-3%	1	-5%	6%	-4
COc1ccc(OC)c(NC(=O)CCn2c(=S)[nH]c3ccccc3c2=O)c1	.	1	-6%	-32%	4
COc1ccccc1NC(=S)N(Cc1ccccn1)Cc1ccccc1Cl	3%	4	-1%	33%	2
CCCc1nc2nc(C)c(NS(=O)(=O)c3ccc(Cl)cc3)c(=O)n2[nH]1	-5%	1	5%	9%	2
Cc1ccc(OCCN2CCN(C(=O)CCC(=O)Nc3nnc(C(C)C)s3)CC2)cc1	-1%	-2	13µM*	38%	-2
CCOC(=O)C1=C[C@@H](C(=O)OCC)[C@@H]2C3=C(C(=O)C2(C)C)[C@H](c2ccccc2)[C@@H]2C(=O)N(c4ccccc4)C(=O)[C@@H]2[C@@H]3C1	.	.	5%	-13%	.
